GLP1R cytotox = cytotoxicity counter-screen for GLP-1 receptor inverse agonists. HEK293 cAMP-luciferase reporter cells, luminescence, 24 h. Potency, µM (top dose mostly 38.3 µM), most hits filed as inhibitors. actives 0.13% (n = 410,000);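 also: loss of luciferase light is scored as toxicity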
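Here, cytotoxicity is scored as loss of luminescence. The MLSMR collection was tested on cells seeded in medium containing 10% Nu serum, with a 24 hr compound exposure preceded by 12 hours of culture.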
GLP1R ag = activates the human GLP-1 receptor; P43220; HEK293 GLP-1R CRE-luciferase, luminescence, 4-6 h; cells express a hypersensitive GLP-1R form; Potency, µM (titrated, usually from 45.6 µM), actives largely listed as activators; actives 0.007% (n = 380,000)
Target sequence (P43220 whole entry, looked up): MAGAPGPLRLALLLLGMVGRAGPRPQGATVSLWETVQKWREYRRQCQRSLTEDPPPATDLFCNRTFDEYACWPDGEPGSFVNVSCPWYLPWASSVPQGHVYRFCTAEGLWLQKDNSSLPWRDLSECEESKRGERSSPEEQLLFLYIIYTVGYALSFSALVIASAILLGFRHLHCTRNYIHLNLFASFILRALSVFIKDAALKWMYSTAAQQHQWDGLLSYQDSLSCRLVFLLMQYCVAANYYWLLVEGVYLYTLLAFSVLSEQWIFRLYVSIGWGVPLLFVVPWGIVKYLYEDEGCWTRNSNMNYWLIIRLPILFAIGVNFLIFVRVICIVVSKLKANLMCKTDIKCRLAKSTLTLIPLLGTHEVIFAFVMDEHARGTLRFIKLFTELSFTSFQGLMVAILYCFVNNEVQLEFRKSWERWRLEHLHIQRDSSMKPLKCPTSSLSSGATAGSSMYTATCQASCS
GLP-1R inv ag = acts as inverse agonist at human GLP-1 receptor. P43220. HEK293 GLP-1R CRE-luciferase, luminescence, 24 h; GLP-1R form is constitutively active. Potency, µM (series often up to 38.3 µM), hits mostly inhibitors. actives 1.6% (n = 410,000); also: nearly all actives have a fitted effect of over 55% in size
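HEK293 cells stably co-expressing a cAMP-responsive luciferase reporter and constitutively active GLP-1R were seeded, incubated 12 h, then exposed to compounds for 24 h at 37 C. Luminescence was read 12 min after detection reagent; inverse agonists lower signal.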
Large screens that a line does not name were inactive. A selection: hits, their analogues and other compounds. The true share with any hit is near 1.7%. Calls follow the shape of the dose curve; as a rule, active = well fitted curve in the direction sought with a large enough effect; inconclusive = small, poorly fitted or top-dose-only effect, or another doubt; inactive = no such curve, though single readings can be large; an effect the other way counts as inactive or inconclusive.

COc1cccc(N(CC(=O)NCc2ccco2)C(=O)CCC(=O)Nc2nccs2)c1	none
S=C(NCCCN1CCOCC1)N1CCN(c2nc(-c3ccc(Cl)cc3)cs2)CC1	GLP1R cytotox inconclusive, GLP-1R inv ag 3.5µM
O=C(CSc1nc2ccccc2c(=O)n1-c1ccccc1)N1CCc2ccccc2C1	none
CC(C)C[C@H](NC(=O)c1nc[nH]c1C(=O)NCc1ccccc1)C(=O)OC(C)(C)C	none
O=S1(=O)CC(N2CCCC2)CN1Cc1cn(Cc2ccc(Cl)cc2)nn1 (stereo not given)	none
CCN(CC)C(=O)C1CCN(S(=O)(=O)c2c(C)noc2/C=C/c2cccc(C)c2)CC1	GLP-1R inv ag 10µM
CCCCCCCn1c(=N)n(CC(O)c2ccco2)c2ccccc21 (stereo not given)	GLP1R cytotox inconclusive, GLP-1R inv ag 11µM
COc1cccc(OCC(O)CNC(=O)c2oc3ccc(C)cc3c2C)c1 (stereo not given)	GLP-1R inv ag inconclusive
Cc1cc(N2CCN(C)CC2)nc2ccc(NC(=S)NCCN3CCc4ccccc4C3)cc12	GLP-1R inv ag inconclusive
O=S(=O)(c1ccc(OCC2CO2)cc1)c1ccc(OCC2CO2)cc1 (stereo not given)	GLP1R cytotox inconclusive, GLP-1R inv ag 10µM
Cc1ccc(S(=O)(=O)Nc2ccccc2N2CCOCC2)cc1	GLP-1R inv ag inconclusive
COc1ccc(C(CNC(=O)C(CCSC)NC(=O)c2ccccc2Cl)N2CCCCC2)cc1 (stereo not given)	none
CCc1ccc(CNC(=O)Cn2ccc3cc(S(=O)(=O)N4CCCCCC4)ccc32)cc1	GLP-1R inv ag inconclusive (no result: GLP1R ag)
CCOC(=O)c1cnc2c(C)c(Cl)ccc2c1N1CCN(CC)CC1	GLP-1R inv ag 7.94µM
O=C(OCC(=O)N(Cc1ccccc1)Cc1ccccc1)c1ccccc1O	GLP-1R inv ag inconclusive
CCOC(=O)c1c(NC(=O)CNCCO)sc(C)c1C	GLP1R ag inconclusive
CC(=O)Nc1ccc(-c2ccnc3c2CC(C)(C(=O)Nc2ccc(C(C)C)cc2)O3)cc1 (stereo not given)	GLP-1R inv ag inconclusive
O=C(CN1C(=O)C2C3CCC(C3)C2C1=O)N1CCN(Cc2ccccc2)CC1 (stereo not given)	none
O=C(CSc1ccc2nnc(-c3cccnc3)n2n1)Nc1ccccc1F	none
COc1ccc(Sc2nc3ccccc3n3c(C(F)(F)F)nnc23)cc1	none
Cc1ccc(O)c(-c2cc(C(=O)Nc3ccc(S(=O)(=O)N4CC(C)OC(C)C4)cc3)[nH]n2)c1 (stereo not given)	GLP1R cytotox inconclusive
C=CCC[C@H](Cc1ccc(F)cc1)C(=O)OC[C@H](Cc1c[nH]c2ccccc12)NC(=O)[C@@H](CC=C)CC(=O)N[C@H](CO)Cc1ccccc1	GLP-1R inv ag inconclusive
O=C(Cn1c(=O)c2cccn2c2ccc(F)cc21)N1CCN(c2ccccc2F)CC1	none (no result: GLP1R ag)
O=c1[nH]c(C2CCN(S(=O)(=O)c3ccc4c(c3)OCCO4)CC2)nc2c1nnn2Cc1cccc(F)c1	none
c1ccc(CN2CCC(Nc3nc(-c4ccccc4)nc4ccccc34)CC2)cc1	GLP1R cytotox inconclusive, GLP-1R inv ag 5µM
CC(C)c1ccc(NC(=O)N2CCN(c3ccc(Cl)c(Cl)c3)CC2)cc1	GLP-1R inv ag 7.9µM (no result: GLP1R ag)
CCCCOc1ccccc1Cn1c(=O)oc2ccccc21	GLP-1R inv ag 5.62µM
O=C(CC(c1ccccc1)c1cc(Br)ccc1O)N1CCCCC1 (stereo not given)	GLP-1R inv ag 10µM
COc1ccc(CCN(C)C(=O)c2cccc(S(=O)(=O)N3CCN(c4ccc(F)cc4)CC3)c2)cc1OC	none
Cc1ccc2c(c1)c1c(n2CC(O)CNC2CCCC2)CCCC1 (stereo not given)	GLP1R cytotox inconclusive, GLP-1R inv ag 11.2µM
Cc1cccc(C(=O)OCCN2CCOCC2)c1	none
CCC(=O)NC(NC(=S)Nc1cccc2cccnc12)C(Cl)(Cl)Cl (stereo not given)	GLP-1R inv ag inconclusive
CCOc1ccc(C(=O)NCC(=O)OCC(=O)N(C)CC(=O)Nc2ccccc2CC)cc1OCC	none
CCN(CC)S(=O)(=O)c1ccc2c(c1)nc(CCC(=O)Nc1cccc(C(F)(F)F)c1)n2CC	GLP-1R inv ag 10µM
CC(c1cccs1)N(C)Cc1nc(CCc2ccccc2)no1 (stereo not given)	GLP-1R inv ag 10µM
COc1ccccc1OCC(=O)NC1CCCc2ccccc21 (stereo not given)	GLP-1R inv ag 11µM
CC(C)(C)c1ccc(C2CC2C(=O)N/N=C\c2ccc[nH]2)cc1 (stereo not given)	GLP1R cytotox inconclusive, GLP-1R inv ag 1.12µM
CCOc1ccc(S(=O)(=O)N2CCOCC2)c2ccccc12	none
COc1ccc(C)cc1S(=O)(=O)Nc1ccc2c(c1)OCCO2	GLP-1R inv ag inconclusive
CC(Oc1ccccc1)C(=O)Nc1cc(Cl)ccc1-n1cncn1 (stereo not given)	none
CCOc1ccc(-n2c(SCc3nc(-c4ccc(OC)cc4)no3)nnc2-c2ccncc2)cc1	none (no result: GLP1R ag)
OC(COc1ccccc1)CN1CCN(C(c2ccccc2)c2ccccc2)CC1 (stereo not given)	GLP-1R inv ag inconclusive
Oc1[nH]c(N=C2N=c3ccccc3=N2)c2ccccc12	GLP1R cytotox inconclusive
Cc1ccc2nc(C3CCCCC3)c(CC(C)(C)C)n2c1	GLP-1R inv ag inconclusive
COc1ccc(C(=O)Nc2ccc(OCC(F)(F)C(F)F)c(C(F)(F)F)c2)cc1OC	GLP-1R inv ag 3.98µM
COc1cc(CNc2ccc(CNc3ncn[nH]3)cc2)ccc1OCc1ccccc1	GLP-1R inv ag 2µM
CC(C)C[C@H](NC(=O)c1[nH]cnc1C(=O)N[C@@H](C)c1ccccc1)C(=O)OC(C)(C)C	GLP1R cytotox inconclusive, GLP-1R inv ag 10µM
O=c1c2oc3ccccc3c2n(Cc2ccccc2Cl)c(=O)n1Cc1ccco1	none (no result: GLP1R ag)
N#CCc1ccc(OCCCN2CCC(C(O)(c3ccccc3)c3ccccc3)CC2)cc1	GLP1R cytotox inconclusive, GLP-1R inv ag inconclusive
c1ccc(CN2CCC(CNc3ncnc4ccccc34)C2)cc1 (stereo not given)	GLP-1R inv ag inconclusive
Cc1cc(N2CCCC2)nc2ccc(NC(=S)NCCCN3CCC(C)CC3)cc12	GLP1R cytotox inconclusive, GLP-1R inv ag 5µM
O=C(CN1CCN(S(=O)(=O)c2ccc(Br)cc2)CC1)c1ccc(O)c(O)c1	none
CC1CCN(S(=O)(=O)c2ccc(NC(=O)CN3CCCC3)cc2)CC1	GLP-1R inv ag 1.8µM
CC1CC(C)CN(CCCNC(=O)c2cc3c(s2)-c2ccccc2OC3)C1 (stereo not given)	GLP-1R inv ag inconclusive
COc1cccc(F)c1C(C[N+](=O)[O-])c1c(N)n(C)c(=O)n(C)c1=O (stereo not given)	GLP1R cytotox inconclusive, GLP-1R inv ag 3.2µM
COc1ccc(NC(=O)CSc2nnc3n2CCCCC3)cc1OC	none
CC1(C)CC(=O)C=C(c2n[nH]nc2-c2ccccc2)C1	none
O=C(N/N=C/c1c[nH]c2ccccc12)C1CC1(c1ccccc1)c1ccccc1 (stereo not given)	GLP1R cytotox inconclusive, GLP-1R inv ag 4.47µM
O=C(c1cccs1)c1cn(CCOc2ccccc2F)c2ccccc12	none (no result: GLP1R ag)
CC(O)[C@H]1CNCCN1CC1(c2ccccc2)CC1 (stereo not given in full)	none
CCC(C(=O)O)C1OC(C(C)C(O)C(C)C(=O)C(CC)C2OC3(C=CC(O)C4(CCC(C)(C5CCC(O)(CC)C(C)O5)O4)O3)C(C)CC2C)C(C)CC1C (stereo not given)	none (no result: GLP1R cytotox, GLP-1R inv ag)
COc1cccc(C(C)N(C)Cc2nc(COc3ccccc3)no2)c1 (stereo not given)	GLP-1R inv ag 10µM
O=C(O)COCCN1CCN([C@@H](c2ccccc2)c2ccc(Cl)cc2)CC1	none (no result: GLP1R cytotox, GLP-1R inv ag)
CCOC(=O)c1c(NC(=O)CNC2CCCCC2)sc(C)c1C	GLP-1R inv ag 4µM
Cc1cccc(C)c1NC(=O)C(c1ccccc1)N1CCC(Cc2ccccc2)CC1 (stereo not given)	none
Cc1cc(C)n2nc(N)c(N=Nc3ccccc3)c2n1	GLP1R cytotox 10µM
CCCC[C@@H]1Cc2[nH][nH]c(=O)c2[C@H](c2cccc3ccccc23)O1	GLP-1R inv ag inconclusive
Cc1ccc(NC(=O)Cn2cc(C(=O)C3CCCCC3)c3ccccc32)c(C)c1	GLP-1R inv ag inconclusive (no result: GLP1R ag)
